Laboratory results as given in PubChem BioAssay (EPA / NIEHS).
Values joined by “and” are separate entries in the source; they are usually repeats but may differ in a detail not shown here. Equal entries are not always repeated. Inconclusive results are not listed. A structure can be active in one record and inactive in another. Active and inactive are the calls of the source. Rule for the calls, unless noted: active = hit-call score of the fitted dose curve at least 0.9, where 1 is the maximum; inconclusive = response in the unintended direction; inactive = score below 0.9.

Assays:
[1] = target: Nuclear receptor subfamily 1 group I member 2 (Mus musculus) (UniProt O54915); test: ATG_mPXR_XSP2: Attagene TRANS-FACTORIAL Multi-Species (XSP1) HepG2 Assay for mouse Pregnane X Receptor (PXR) (AID 2283831)
Method in brief: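 Human liver HepG2 cells expressing exogenous receptor-GAL4 chimeras were exposed to test chemicals for 24 h. Induction of reporter mRNA was scored as gain of fluorescence signal over DMSO controls.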

[2] = target: zebrafish Thyroid Hormone Receptor alpha (TRa), thraa (gene 30670) (UniProt Q98867); test: ATG_zfTRa_XSP2: Attagene TRANS-FACTORIAL Multi-Species (XSP1) HepG2 Assay for zebrafish Thyroid Hormone Receptor alpha (TRa) (AID 2283832);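 note: actives raise zebrafish TRa-Gal4 reporter transcript above DMSO baseline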
Method in brief: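 Chimeric receptor-Gal4 activity was assessed in transfected human liver HepG2 cells 24 h after dosing, using reporter transcript levels detected by RT-PCR and capillary electrophoresis. DMSO served as baseline.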

[3] = tested on: zebrafish Peroxisome Proliferator-activated Receptor gamma (PPARg), gene 557037; test: ATG_zfPPARg_XSP2: Attagene TRANS-FACTORIAL Multi-Species (XSP2) HepG2 Assay for zebrafish Peroxisome Proliferator-activated Receptor gamma (PPARg) (AID 2283833);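 note: actives increase reporter signal over DMSO so AC50 reflects activation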
Method in brief: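 Cell-based transactivation of a chimeric zebrafish PPARg-GAL4 receptor was assessed in transiently transfected HepG2 cells after 24 h of treatment. Reporter mRNA induction, detected fluorescently after RT-PCR, was analysed in the positive direction against DMSO.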

[4] = tested on: turtle Thyroid Hormone Receptor, alpha (TRa), gene 101949057; test: ATG_trTRa_XSP2: Attagene TRANS-FACTORIAL Multi-Species (XSP1) HepG2 Assay for turtle Thyroid Hormone Receptor, alpha (TRa) (AID 2283834);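 note: hits raise reporter mRNA over the DMSO baseline so AC50 marks activators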
Method in brief: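 Gain-of-signal reporter transcription measured in transiently transfected HepG2 at 24 h post-dose. Fluorescent RT-PCR products were resolved by capillary electrophoresis and compared with DMSO vehicle.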

[5] = ATG_M_61_XSP2: Attagene TRANS-FACTORIAL Multi-Species (XSP2) HepG2 Assay for M61 Transcription Factor (Internal Marker) (AID 2283835; active = hit-call score of the fitted dose curve at least 0.9, where 1 is the maximum; inactive = score below 0.9;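 note: reporter mRNA of an internal background marker read by RT-PCR and capillary electrophoresis; active means a rise in signal above the DMSO baseline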)
Method in brief: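 First, HepG2 cells are transfected with reporter units under GAL4-UAS control. Next, chemicals are applied for 24 h. Then total RNA is reverse-transcribed, amplified, fluorescently labelled and sized by capillary electrophoresis, with gain of signal scored against DMSO.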

[6] = target: zebrafish Thyroid Hormone Receptor beta (TRb), thrb (gene 30607) (UniProt Q9PVE4); test: ATG_zfTRb_XSP2: Attagene TRANS-FACTORIAL Multi-Species (XSP1) HepG2 Assay for zebrafish Thyroid Hormone Receptor beta (TRb) (AID 2283836);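 for AC50: potency for induction of reporter signal above DMSO so agonist direction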
Method in brief: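 Fluorescence of labelled reporter cDNA fragments, separated by capillary electrophoresis, gives mRNA induction from exogenous NR-Gal4 chimeras in transiently transfected HepG2 cells after 24 h dosing; 3 nM 6-alpha-fluorotestosterone and 1.5 nM norgestrel included in the run.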

[7] = target: human Thyroid hormone Receptor alpha (TRa), THRA (gene 7067) (UniProt P10827); test: ATG_hTRa_XSP2: Attagene TRANS-FACTORIAL Multi-Species (XSP2) HepG2 Assay for human Thyroid hormone Receptor alpha (TRa) (AID 2283838)
Method in brief: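 HepG2 cells transiently transfected with multiplexed GAL4-UAS reporter units and exogenous NR-GAL4 chimeras; 24 h chemical exposure with 3 nM 6-alpha-fluorotestosterone and 1.5 nM norgestrel present. Reporter mRNA measured by RT-PCR, FAM labelling, HpaI digestion, capillary electrophoresis; gain-of-signal versus DMSO.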

[8] = target: frog Thyroid hormone Receptor alpha (TRa), thra-a (gene 397942) (UniProt P15204); test: ATG_frTRa_XSP2: Attagene TRANS-FACTORIAL Multi-Species (XSP2) HepG2 Assay for frog Thyroid hormone Receptor alpha (TRa) (AID 2283839);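 for AC50: AC50 reflects induction of frog TRa-driven reporter mRNA above DMSO baseline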
Method in brief: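 Frog thyroid receptor alpha was tested as an exogenous NR-Gal4 fusion in transiently transfected HepG2 cells. After 24 h chemical treatment, reporter mRNA induction was quantified by RT-PCR and capillary electrophoresis, with gain-of-signal analysed relative to DMSO.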

[9] = target: human Thyroid hormone Receptor beta (TRb), THRB (gene 7068) (UniProt P10828); test: ATG_hTRb_XSP2: Attagene TRANS-FACTORIAL Multi-Species (XSP2) HepG2 Assay for human Thyroid hormone Receptor beta (TRb) (AID 2283840);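 note: actives raise reporter mRNA so potency reflects agonist-like gain of signal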
Method in brief: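 In this cell-based multiplex, HepG2 liver cells carrying transfected GAL4-UAS reporter constructs are exposed to chemical for 24 hours, then reporter transcripts are measured by RT-PCR with capillary electrophoresis, scored as gain of signal against DMSO.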

[10] = ATG_XTT_Cytotoxicity_XSP2: Cytotoxicity Assessment in the Attagene TRANS-FACTORIAL Multi-Species (XSP2) HepG2 Assay (AID 2283837)
Method in brief: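 HepG2 cells, transiently transfected with multiple reporter constructs, exposed to chemical for 24 h. Cell number assessed with XTT fluorescence read-out; loss of signal fitted relative to DMSO.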

Sequence of zebrafish Thyroid Hormone Receptor alpha (TRa), thraa (gene 30670) (Q98867 whole entry, looked up, the tested form may be a part): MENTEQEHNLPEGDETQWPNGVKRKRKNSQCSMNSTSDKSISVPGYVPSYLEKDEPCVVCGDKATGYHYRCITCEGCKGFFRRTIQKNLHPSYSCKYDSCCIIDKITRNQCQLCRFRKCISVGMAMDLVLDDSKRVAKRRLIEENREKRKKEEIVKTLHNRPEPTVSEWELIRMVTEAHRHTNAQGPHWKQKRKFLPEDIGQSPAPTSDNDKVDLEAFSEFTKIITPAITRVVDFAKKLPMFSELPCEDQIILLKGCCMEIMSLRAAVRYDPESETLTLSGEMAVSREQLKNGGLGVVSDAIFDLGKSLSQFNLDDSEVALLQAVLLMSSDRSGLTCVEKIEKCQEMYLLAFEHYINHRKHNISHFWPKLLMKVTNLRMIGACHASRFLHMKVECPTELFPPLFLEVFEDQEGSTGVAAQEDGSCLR
Sequence of zebrafish Thyroid Hormone Receptor beta (TRb), thrb (gene 30607) (Q9PVE4 whole entry, looked up, the tested form may be a part): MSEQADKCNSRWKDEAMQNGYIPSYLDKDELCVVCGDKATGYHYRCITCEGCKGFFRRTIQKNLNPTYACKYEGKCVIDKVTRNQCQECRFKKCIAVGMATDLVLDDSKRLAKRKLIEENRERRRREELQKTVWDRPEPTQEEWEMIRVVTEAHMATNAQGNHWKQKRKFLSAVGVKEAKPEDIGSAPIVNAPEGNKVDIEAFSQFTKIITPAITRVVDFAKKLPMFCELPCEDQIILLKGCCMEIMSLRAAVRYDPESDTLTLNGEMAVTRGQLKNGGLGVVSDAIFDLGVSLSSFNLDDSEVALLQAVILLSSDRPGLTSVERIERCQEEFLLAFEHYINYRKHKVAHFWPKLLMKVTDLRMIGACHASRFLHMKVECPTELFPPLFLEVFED
Sequence of human Thyroid hormone Receptor beta (TRb), THRB (gene 7068) (P10828 whole entry, looked up, the tested form may be a part): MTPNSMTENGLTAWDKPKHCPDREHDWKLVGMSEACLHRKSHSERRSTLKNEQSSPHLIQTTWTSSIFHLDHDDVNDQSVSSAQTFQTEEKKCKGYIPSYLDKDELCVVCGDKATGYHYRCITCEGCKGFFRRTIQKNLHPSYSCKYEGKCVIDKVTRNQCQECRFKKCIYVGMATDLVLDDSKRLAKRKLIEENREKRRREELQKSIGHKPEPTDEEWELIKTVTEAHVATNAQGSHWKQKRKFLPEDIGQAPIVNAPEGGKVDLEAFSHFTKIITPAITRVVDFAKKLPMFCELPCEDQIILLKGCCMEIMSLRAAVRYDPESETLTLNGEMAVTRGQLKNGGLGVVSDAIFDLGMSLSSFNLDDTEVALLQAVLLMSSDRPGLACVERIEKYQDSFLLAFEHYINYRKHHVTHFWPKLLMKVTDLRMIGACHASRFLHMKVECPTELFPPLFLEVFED
Sequence of Nuclear receptor subfamily 1 group I member 2 (Mus musculus) (O54915 whole entry, looked up, the tested form may be a part): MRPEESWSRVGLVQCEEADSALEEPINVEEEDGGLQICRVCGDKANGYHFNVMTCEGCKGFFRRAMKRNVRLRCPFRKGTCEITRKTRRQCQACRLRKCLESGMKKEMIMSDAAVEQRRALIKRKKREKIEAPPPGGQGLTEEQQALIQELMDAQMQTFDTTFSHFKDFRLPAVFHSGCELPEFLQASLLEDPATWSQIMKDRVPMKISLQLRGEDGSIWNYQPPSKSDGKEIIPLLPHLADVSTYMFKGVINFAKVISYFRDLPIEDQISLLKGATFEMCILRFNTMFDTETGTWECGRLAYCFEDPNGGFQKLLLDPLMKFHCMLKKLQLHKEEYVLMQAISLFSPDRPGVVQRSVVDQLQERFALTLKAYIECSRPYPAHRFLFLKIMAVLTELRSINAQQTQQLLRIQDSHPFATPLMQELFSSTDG
Sequence of frog Thyroid hormone Receptor alpha (TRa), thra-a (gene 397942) (P15204 whole entry, looked up, the tested form may be a part): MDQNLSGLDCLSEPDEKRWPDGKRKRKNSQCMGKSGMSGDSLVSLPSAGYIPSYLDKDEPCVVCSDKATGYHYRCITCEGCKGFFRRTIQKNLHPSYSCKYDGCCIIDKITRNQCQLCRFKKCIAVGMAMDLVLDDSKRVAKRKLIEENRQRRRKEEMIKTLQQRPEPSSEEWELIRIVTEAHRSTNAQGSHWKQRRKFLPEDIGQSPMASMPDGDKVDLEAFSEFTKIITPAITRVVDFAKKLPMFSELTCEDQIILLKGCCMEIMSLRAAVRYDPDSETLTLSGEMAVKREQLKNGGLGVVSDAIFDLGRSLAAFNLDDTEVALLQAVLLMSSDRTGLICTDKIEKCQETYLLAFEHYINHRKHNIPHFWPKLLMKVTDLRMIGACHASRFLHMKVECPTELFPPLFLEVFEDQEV
Sequence of human Thyroid hormone Receptor alpha (TRa), THRA (gene 7067) (P10827 whole entry, looked up, the tested form may be a part): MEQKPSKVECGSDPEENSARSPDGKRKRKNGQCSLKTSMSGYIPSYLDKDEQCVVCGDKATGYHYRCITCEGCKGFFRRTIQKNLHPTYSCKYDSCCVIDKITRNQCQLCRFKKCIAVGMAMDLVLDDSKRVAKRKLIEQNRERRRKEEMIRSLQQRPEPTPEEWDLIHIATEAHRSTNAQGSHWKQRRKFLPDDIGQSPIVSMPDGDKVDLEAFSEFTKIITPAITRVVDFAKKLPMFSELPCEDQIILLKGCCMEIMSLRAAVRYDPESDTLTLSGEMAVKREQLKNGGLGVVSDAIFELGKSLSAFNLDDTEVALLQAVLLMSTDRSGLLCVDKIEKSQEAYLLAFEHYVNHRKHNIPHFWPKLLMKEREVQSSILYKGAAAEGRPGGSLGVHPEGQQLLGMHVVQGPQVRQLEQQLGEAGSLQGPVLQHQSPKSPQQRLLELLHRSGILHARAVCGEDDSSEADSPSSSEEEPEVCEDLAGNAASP

| SMILES | AC50 [1] | AC50 [2] | outcome [2] | outcome [3] | outcome [4] | outcome [5] | AC50 [6] | outcome [6] | AC50 [7] | outcome [7] | AC50 [8] | outcome [9] | outcome [8] | outcome [1] | outcome [10] | AC50 [3] |
| --- | --- | --- | --- | --- | --- | --- | --- | --- | --- | --- | --- | --- | --- | --- | --- | --- |
| N#Cc1c[nH]cc1-c1cccc2c1OC(F)(F)O2 | 6.52 µM (active) and 6.26 µM (active) | 27 µM (active) | inactive | inactive | inactive | inactive | 100 µM (active) | inactive | 100 µM (active) | inactive | 100 µM (active) and 60.7 µM (active) | inactive |  |  |  |  |
| CSC(=O)c1c(C(F)F)nc(C(F)(F)F)c(C(=O)SC)c1CC(C)C | 0.442 µM (active) |  |  |  |  |  |  |  |  |  |  | inactive |  |  |  |  |
| CC1(C)CCC(=Cc2ccc(Cl)cc2)C1(O)Cn1cncn1 (stereo not given) | 6.24 µM (active) |  | inactive | inactive | inactive |  |  | inactive |  | inactive |  | inactive | inactive |  |  |  |
| CC(C)NC(=O)N1CC(=O)N(c2cc(Cl)cc(Cl)c2)C1=O | 6.7 µM (active) |  | inactive | inactive | inactive | inactive |  | inactive |  | inactive |  |  | inactive |  |  |  |
| COP(=S)(OC)SCn1nnc2ccccc2c1=O |  |  |  | inactive | inactive | inactive |  | inactive |  | inactive |  | inactive | inactive | inactive | inactive |  |
| CC1(C)C(C=C(Cl)Cl)C1C(=O)OC(C#N)c1cccc(Oc2ccccc2)c1 (stereo not given) | 2.65 µM (active) |  | inactive |  | inactive | inactive |  | inactive |  | inactive |  | inactive | inactive |  |  | 12.6 µM (active) |
| C=C(C)CN(CC)c1c([N+](=O)[O-])cc(C(F)(F)F)cc1[N+](=O)[O-] | 3.92 µM (active) and 2.8 µM (active) |  | inactive | inactive |  | inactive |  | inactive |  | inactive |  | inactive | inactive |  |  |  |
| Cc1c(COC(=O)[C@@H]2[C@H](/C=C(\Cl)C(F)(F)F)C2(C)C)cccc1-c1ccccc1 | 2 µM (active) |  | inactive |  | inactive |  |  | inactive |  | inactive |  |  | inactive |  |  |  |
| CCN(CC)C(=O)C(C)Oc1cccc2ccccc12 (stereo not given) | 6.17 µM (active) |  | inactive | inactive | inactive | inactive |  | inactive |  | inactive |  | inactive | inactive |  |  |  |
| COP(=S)(OC)Oc1ccc([N+](=O)[O-])c(C)c1 | 4.6 µM (active) |  | inactive | inactive | inactive | inactive |  | inactive |  | inactive |  | inactive | inactive |  |  |  |
